From PubChem BioAssay
Bm FixLJ act = activators of Burkholderia fixLJ two-component system | B. multivorans fixK-promoter GFP reporter, 18 h; stronger effect = higher value | 29,000 tested, 0.3% active | z-score (no concentration beside the values);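 active = replicate mean overnight rise in green fluorescent reporter signal, 3 or more SD over negative controls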
* marks the source's active call; other numbers are inactive results. The full list was thinned out, with hits kept by preference.

SMILES | Bm FixLJ act
COc1ccc(C2=C(N3CCN(c4cc(Cl)ccc4C)CC3)c3ccccc3C2=O)cc1 | -0.7
COc1ccccc1C(=O)Nc1cccc(OCc2cc(=O)n3c(C)csc3n2)c1 | -1.6
O=C(Cn1ncc2c3ccccc3n(Cc3ccc(Cl)cc3)c2c1=O)NC1CCCCCC1 | 10.7*
CC(=O)NCCNc1nc(-c2ccncc2)nc2c1c(C)nn2C | 0.68
O=C(Cn1ncc2c3ccccc3n(Cc3cccc(Cl)c3)c2c1=O)N1CCCCCC1 | 8.65*
O=C(Cn1ncc2c3ccccc3n(Cc3ccc(Cl)cc3)c2c1=O)NCCC1=CCCCC1 | 6.41*
CN(C(=O)c1csc(-c2ncccn2)n1)C1C[C@H]2CC(O)C[C@@H]2C1 | -0.95
CCC[C@]1(C(=O)O)CN(c2cc(C)c3cc(CC)ccc3n2)CCC1O (stereo partly drawn) | -0.92
O=C(C=Cc1cc(CO)cs1)NCC1CCCN(c2ncccn2)C1 (stereo not drawn) | -1.73
Cc1ccc(CSc2oc(-c3ccco3)nc2S(=O)(=O)c2ccc(C)cc2)cc1 | -0.02
Cc1cc(C)c(Cn2c3ccccc3c3cnn(CC(=O)NCCC4=CCCCC4)c(=O)c32)c(C)c1 | -1.87
COc1ccc(NC2=C(c3ccccc3)C(=O)c3ccccc32)cc1Cl | 3.77*
Cc1c2cnn(CC(=O)NCc3ccccc3)c(=O)c2c(C)n1Cc1cccc(Cl)c1 | 0.25
CCc1noc(CCNC(=O)N2CCCC3(CC2)CNC(=O)O3)n1 (stereo not drawn) | 2.18
Cc1ccc(Nc2c(-c3c[nH]c4ccccc34)nc3ccccn23)cc1 | 4.58*
CC1CCC(NC(=O)Cn2ncc3c4ccccc4n(Cc4ccc(Cl)cc4)c3c2=O)CC1 (stereo not drawn) | 2.94
O=C(Cn1ncc2c3ccccc3n(Cc3ccccc3)c2c1=O)NCCc1ccc(Cl)cc1 | 0.29
COc1ccc(OC)c(NC2=C(c3ccccc3)C(=O)c3ccccc32)c1 | -0.05
Cc1ccc(NC(CNS(=O)(=O)c2ccc(Cl)cc2)c2ccccc2)cc1 (stereo not drawn) | -0.49
O=C(Cn1ncc2c3ccccc3n(Cc3cccc(Cl)c3)c2c1=O)NCc1cccs1 | 10.7*
O=C(Cn1ncc2c3ccccc3n(Cc3cccc(Cl)c3)c2c1=O)N1CCCCC1 | 1.99
COc1ccc(CN2CCn3nc(C(O)C4CC4)cc3C2)c(F)c1 (stereo not drawn) | -2.67
COc1nccnc1NCC1CN(CC2CCN(CC3CC3)CC2)C(=O)CO1 (stereo not drawn) | -0.31
Cc1ccc(NC2=C(c3ccc(C(F)(F)F)cc3)C(=O)c3ccccc32)cc1C | 3.28*
O=C(O)C1CN(C2CCN(c3ccccc3Cl)CC2)CCC1O (stereo not drawn) | 0.33
SMILES | Bm FixLJ act
Cc1ccccc1Cn1c2ccccc2c2cnn(CC(=O)NC3CCCCCC3)c(=O)c21 | -1.25
O=C(Cn1ncc2c3ccccc3n(Cc3ccccc3)c2c1=O)NCc1ccccc1 | -2.92
COc1cccc(NC(CNS(=O)(=O)c2ccc(Cl)cc2)c2ccccc2)c1 (stereo not drawn) | 4.19*
COc1ccc(C(=O)c2oc3ccccc3c2NC(=O)c2ccc(F)cc2)cc1 | -0.26
CC(CCc1ccccc1)NC(=O)Cn1ncc2c3ccccc3n(Cc3cccc(Cl)c3)c2c1=O (stereo not drawn) | 25.8*
COC1CN(Cc2cnn(-c3cccc(C)c3)c2)CC1Cc1cc(C)no1 (stereo not drawn) | -3.44
CC(CCc1ccccc1)NC(=O)Cn1ncc2c3ccccc3n(Cc3ccccc3F)c2c1=O (stereo not drawn) | -1.75
COc1ccc(Nc2c3c(nc4ccccc24)CCC3)cc1Cl | -3.55
Cc1ccccc1C(=O)Nc1cccc(OCc2cc(=O)n3c(C)csc3n2)c1 | -0.23
COCCCN1CCC(O)[C@]2(CCCN(C(=O)C3CCCCCC3)C2)C1 (stereo partly drawn) | -1.02
COc1ccccc1OCC(=O)Nc1c(C(=O)c2ccc(C)cc2)oc2ccccc12 | -2.11
O=C(Cn1ncc2c3ccccc3n(Cc3ccccc3)c2c1=O)N1CCCCCC1 | -2.58
Cc1ccc(Nc2c(-c3ccc(Br)o3)nc3ccccn23)cc1 | -1.01
CCC(C)Sc1oc(-c2ccco2)nc1S(=O)(=O)c1ccc(C)cc1 (stereo not drawn) | 5.48*
NC(Cc1cnc[nH]1)C(=O)Nc1cccc(-c2ccc(Cl)cc2)c1 (stereo not drawn) | 0.49
Cc1ccc(S(=O)(=O)c2nc(-c3ccco3)oc2SCc2ccccc2Cl)cc1 | 0.63
COc1ccc(C2=C(N3CCN(c4cc(C)ccc4C)CC3)c3ccccc3C2=O)cc1 | -0.78
Cc1ccc2nc(-c3c[nH]c4ccccc34)c(Nc3ccccc3C)n2c1 | -0.83
CCCN(Cc1ccsc1)C(=O)c1ccc2c(c1)nc(N1CCOCC1)n2C | -0.98
CC(=O)c1cc(CN2CC3COC[C@]3(C(=O)N(C)Cc3ccon3)C2)cs1 (stereo partly drawn) | -1.55
Cc1csc2nc(COc3cccc(NC(=O)c4ccccc4F)c3)cc(=O)n12 | 3.03*
COc1ccccc1C(=O)Nc1c(C(=O)c2ccccc2)oc2ccccc12 | 3.74*
COc1cccc(NC(CNS(=O)(=O)c2ccc(C)cc2)c2ccccc2)c1 (stereo not drawn) | 1.02
